Experimental data: PubChem BioAssay AID1159580 (chemical genetic matrix, 2015)
“And” between values parts separate entries of the source, which are not always exact repeats. Identical values can stand only once. Hit rate of the full screen: of about 5,500 compounds, about 2,000 (36%) were called active. Inconclusive results (about 18%) are left out. No stated cut-off is given here; in the data, active means normalized growth mostly below about 0.91 (no sharp cut-off); inconclusive means no clear call, values can overlap the other calls; inactive means mostly above about 0.92. The list shows a part of the results.

Assay: chemical genetic growth profiling, strain panel (AID 1159580);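 further: tested at 20 µM; growth read once vehicle control cultures reached saturation at 30 °C; 1 = growth at the plate median or of vehicle wells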
Conditions: S. cerevisiae deletion strains, growth OD

Which results are given for CC(C)=CCCC(C)[C@@H]1CC[C@]2(C)C3=C(CC[C@@]12C)C1(C)CC[C@H](O)C(C)(C)C1CC3 (stereo partly drawn)?
normalized growth (locus YAL021C, strain ccr4, stronger effect = lower value): 1.04 (inactive); normalized growth (locus YAL026C, strain drs2, stronger effect = lower value): 1.04 (inactive); normalized growth (locus YAL030W, strain snc1, stronger effect = lower value): 1.07 [resistant] (active); normalized growth (locus YBL061C, strain skt5, stronger effect = lower value): 1.08 (inactive); normalized growth (locus YBR009C, strain hhf1, stronger effect = lower value): 1.01 (inactive); normalized growth (locus YBR021W, strain FUR4, stronger effect = lower value): 0.941 (inactive); normalized growth (locus YBR023C, strain chs3, stronger effect = lower value): 1.08 (inactive); normalized growth (locus YBR171W, strain sec66, stronger effect = lower value): 1.06 (inactive); normalized growth (locus YBR229C, strain ROT2, stronger effect = lower value): 1.08 (inactive); normalized growth (locus YBR231C, strain swc5, stronger effect = lower value): 1.09 [resistant] (active); normalized growth (locus YBR279W, strain paf1, stronger effect = lower value): 1.07 [resistant] (active); normalized growth (locus YCL011C, strain gbp2, stronger effect = lower value): 1.07 (inactive); normalized growth (locus YCL016C, strain dcc1, stronger effect = lower value): 1.03 (inactive); normalized growth (locus YCL029C, strain bik1, stronger effect = lower value): 1 (inactive); normalized growth (locus YCL061C, strain MRC1, stronger effect = lower value): 1.06 (inactive); normalized growth (locus YCL069W, strain vba3, stronger effect = lower value): 1.07 (inactive); normalized growth (locus YCR088W, strain abp1, stronger effect = lower value): 1.08 [resistant] (active); normalized growth (locus YDL005C, strain med2, stronger effect = lower value): 1.04 (inactive); normalized growth (locus YDL035C, strain GPR1, stronger effect = lower value): 0.886 (inactive); normalized growth (locus YDL040C, strain nat1, stronger effect = lower value): 1.08 [resistant] (active); normalized growth (locus YDL074C, strain BRE1, stronger effect = lower value): 1.34 [resistant] (active); normalized growth (locus YDL101C, strain DUN1, stronger effect = lower value): 1.02 (inactive); normalized growth (locus YDL185W, strain tfp1, stronger effect = lower value): 1.01 (inactive); normalized growth (locus YDL192W, strain arf1, stronger effect = lower value): 1.02 (inactive); normalized growth (locus YDR001C, strain nth1, stronger effect = lower value): 1.07 (inactive); normalized growth (locus YDR069C, strain doa4, stronger effect = lower value): 1.03 (inactive); normalized growth (locus YDR101C, strain arx1, stronger effect = lower value): 0.967 (inactive); normalized growth (locus YDR137W, strain rgp1, stronger effect = lower value): 0.774 (active); normalized growth (locus YDR159W, strain sac3, stronger effect = lower value): 1.05 (inactive); normalized growth (locus YDR162C, strain NBP2, stronger effect = lower value): 0.913 (inactive); normalized growth (locus YDR195W, strain ref2): 1.13 (inactive); normalized growth (locus YDR297W, strain sur2, stronger effect = lower value): 1.07 (inactive); normalized growth (locus YDR318W, strain mcm21, stronger effect = lower value): 1.01 (inactive); normalized growth (locus YDR334W, strain swr1, stronger effect = lower value): 1.05 (inactive); normalized growth (locus YDR335W, strain msn5, stronger effect = lower value): 1.02 (inactive); normalized growth (locus YDR388W, stronger effect = lower value): 1.03 (inactive); normalized growth (locus YDR392W, strain spt3, stronger effect = lower value): 1.02 (inactive); normalized growth (locus YDR502C, strain sam2, stronger effect = lower value): 0.989 (inactive); normalized growth (locus YEL003W, strain gim4, stronger effect = lower value): 1.02 (inactive); normalized growth (locus YEL037C, strain rad23, stronger effect = lower value): 1.06 (inactive); normalized growth (locus YEL061C, strain CIN8 (second series), stronger effect = lower value): 1.06 (inactive); normalized growth (locus YER015W, strain faa2, stronger effect = lower value): 1.08 [resistant] (active); normalized growth (locus YER016W, strain bim1, stronger effect = lower value): 1.07 (inactive); normalized growth (locus YER110C, stronger effect = lower value): 1.05 (inactive); normalized growth (locus YER111C, strain swi4, stronger effect = lower value): 1.08 (inactive); normalized growth (locus YER155C, strain BEM2 (second series), stronger effect = lower value): 1.09 (inactive); normalized growth (locus YER155C, strain BEM2, stronger effect = lower value): 1.1 [resistant] (active); normalized growth (locus YER167W, strain BCK2, stronger effect = lower value): 1.08 (inactive); normalized growth (locus YFR010W, strain ubp6, stronger effect = lower value): 1 (inactive); normalized growth (locus YGL078C, strain dbp3, stronger effect = lower value): 0.889 (active); normalized growth (locus YGL086W, strain mad1, stronger effect = lower value): 1 (inactive); normalized growth (locus YGL167C, strain pmr1, stronger effect = lower value): 1.08 (inactive); normalized growth (locus YGL173C, strain kem1, stronger effect = lower value): 1.02 (inactive); normalized growth (locus YGL227W, strain vid30, stronger effect = lower value): 1.07 (inactive); normalized growth (locus YGL240W, strain doc1, stronger effect = lower value): 1.02 (inactive); normalized growth (locus YGL248W, strain PDE1, stronger effect = lower value): 1.01 (inactive); normalized growth (locus YGL253W, strain hxk2, stronger effect = lower value): 1.04 (inactive); normalized growth (locus YGR078C, strain PAC10, stronger effect = lower value): 1.13 (inactive); normalized growth (locus YGR135W, strain pre9, stronger effect = lower value): 0.996 (inactive); normalized growth (locus YGR252W, strain gcn5, stronger effect = lower value): 0.985 (inactive); normalized growth (locus YHR013C, strain ard1, stronger effect = lower value): 1.15 (inactive); normalized growth (locus YHR027C, strain rpn1, stronger effect = lower value): 1.06 (inactive); normalized growth (locus YHR030C, strain SLT2, stronger effect = lower value): 1.1 [resistant] (active) and 0.945 (inactive); normalized growth (locus YHR079C, strain IRE1 (second series), stronger effect = lower value): 1.05 (inactive); normalized growth (locus YHR079C, strain IRE1, stronger effect = lower value): 0.877 (inactive); normalized growth (locus YHR094C, strain hxt1, stronger effect = lower value): 1.07 (inactive); normalized growth (locus YHR129C, strain ARP1, stronger effect = lower value): 1.06 (inactive); normalized growth (locus YHR142W, strain chs7, stronger effect = lower value): 1.03 (inactive); normalized growth (locus YHR200W, strain rpn10, stronger effect = lower value): 1.01 (inactive); normalized growth (locus YIL066C, strain RNR3, stronger effect = lower value): 1.03 (inactive); normalized growth (locus YIL073C, strain SPO22, stronger effect = lower value): 1.43 [resistant] (active); normalized growth (locus YIL125W, strain kgd1, stronger effect = lower value): 1.01 (inactive); normalized growth (locus YIR030C, strain dcg1, stronger effect = lower value): 1.06 (inactive); normalized growth (locus YJL092W, strain hpr5, stronger effect = lower value): 1.08 (inactive); normalized growth (locus YJL095W, strain BCK1 (second series), stronger effect = lower value): 1.08 [resistant] (active); normalized growth (locus YJL095W, strain BCK1, stronger effect = lower value): 1.14 (inactive) and 0.943 (inactive); normalized growth (locus YJL115W, strain asf1, stronger effect = lower value): 1.06 (inactive); normalized growth (locus YJL129C, strain trk1, stronger effect = lower value): 1.08 (inactive); normalized growth (locus YJL134W, strain LCB3, stronger effect = lower value): 1.07 [resistant] (active); normalized growth (locus YJL154C, strain vps35, stronger effect = lower value): 1.08 (inactive); normalized growth (locus YJL164C, strain tpk1, stronger effect = lower value): 1.02 (inactive); normalized growth (locus YJL166W, strain qcr8, stronger effect = lower value): 1.03 (inactive); normalized growth (locus YJL168C, strain set2, stronger effect = lower value): 1.1 [resistant] (active)
